Measured values published in the supplement of paper PMC6555819.

What was measured:
Assay in all cases: PBM binding z-score (relative to random genomic background probes); higher = stronger binding; sequences stand for … in GC…GCGATTGACAGCGTAGAATGAAGG
[1] = tested on: PPARg:RXRa DBDmut IVT, anti-RXR (DBD mutation: RXRa K156A/R161A, NR concentration 270 nM, RXRa partner concentration 90 nM)
Procedure, shortened: (§1)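 Binding buffer was PBS pH 7.4 with 2% milk, 0.02% Triton X-100, 1 mM DTT, 0.2 mg/mL BSA and 0.4 mg/ml salmon testes DNA. In it, ligand-free nuclear receptor dimers were incubated 1 h on custom Agilent 4×180K protein-binding microarrays carrying double-stranded probes. Antibodies against each partner (one per run) detected binding, and z-scores were calculated against random background probes after regression normalization of scanned fluorescence.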

[2] = tested on: PPARg:RXRa IVT, anti-PPARg (NR concentration 270 nM, RXRa partner concentration 90 nM)
Procedure, shortened: as §1

[3] = tested on: PPARg DBDmut:RXRa IVT, anti-PPARg (DBD mutation: PPARg1 K132A/R137A, NR concentration 270 nM, RXRa partner concentration 90 nM)
Procedure, shortened: as §1

[4] = tested on: PPARg DBDmut IVT, anti-PPARg (DBD mutation: PPARg1 K132A/R137A, NR concentration 270 nM)
Procedure, shortened: as §1

[5] = tested on: PPARg homodimer (NR concentration 180 nM)
Procedure, shortened: as §1

[6] = tested on: PXR:RXRa (NR concentration 270 nM, RXRa partner concentration 90 nM)
Procedure, shortened: as §1

[7] = tested on: PXR homodimer (NR concentration 270 nM)
Procedure, shortened: as §1

[8] = tested on: RARa:RXR (NR concentration 270 nM, RXRa partner concentration 90 nM)
Procedure, shortened: as §1

[9] = tested on: RARa homodimer (NR concentration 270 nM)
Procedure, shortened: as §1

[10] = tested on: RARb:RXRa (NR concentration 270 nM, RXRa partner concentration 90 nM)
Procedure, shortened: as §1

| Sequence | PBM binding z-score [1] | PBM binding z-score [2] | PBM binding z-score [3] | PBM binding z-score [4] | PBM binding z-score [5] | PBM binding z-score [6] | PBM binding z-score [7] | PBM binding z-score [8] | PBM binding z-score [9] | PBM binding z-score [10] |
| --- | --- | --- | --- | --- | --- | --- | --- | --- | --- | --- |
| CCTTACGGGTCACGAGGTTAGAGCACGACGAGCG | 4.55 | 5.59 | 2.76 | 1.38 | 2.96 | 4.32 | -0.124 | 5.72 | 0.978 | 4.6 |
| CCTAGTTGGTCAGGCGGTCACACACCGGATATGA | 0.37 | 0.945 | -0.344 | -0.024 | 0.926 | 0.0317 | 0.384 | -0.0122 | 0.796 | 1.75 |
| TCATATAGGTAAAAGGTGGAAGTCGGTGTGGTAA | 5.75 | 3.56 | 0.901 | 0.975 | 2.35 | 0.586 | 0.623 | 1.18 | 1.17 | 0.885 |
| CCGAGTTGGTCAGGAGGTCACACACCGGATATGA | 0.95 | 2.61 | 0.01 | 0.0417 | 3.62 | 4.53 | 1.31 | 4.71 | 1.54 | 3.66 |
| ACTATTAGTTGAGACTAGGGCAACCGATAGGTTG | 1.02 | 2.46 | 0.767 | 0.914 | -0.0941 | -0.323 | -0.0618 | -0.0584 | 0.518 | 0.583 |
| TCATATCGGTAAAGGTGAAAGTCGAACGATATGA | 1.56 | 2.05 | 0.818 | 0.266 | 0.769 | 0.507 | -0.566 | 1.62 | 0.00667 | 1.98 |
| TCGAGTAGGTTTCCAATGGGGCATTCAGCTTTCT | 1.53 | 0.378 | -1.11 | -0.734 | -1.12 | -0.503 | -1.03 | -0.636 | -1.26 | -0.326 |
| CCGACTGGGACAAAGGTTACCATACTCAGTACGA | 3.26 | 5.21 | 0.234 | 0.111 | 1.47 | 1.51 | -0.265 | 2.39 | 0.207 | 2.03 |
| CTACCAAGGTGAACAATGTCGTTGATTACTATTC | 2.67 | 2.51 | 0.151 | 0.164 | 0.475 | 0.327 | -0.0411 | 0.755 | 0.471 | 1.67 |
| AGTCAAAGTTCCCTAGGTAACGTAAGATTCAGCT | -0.23 | 0.612 | -0.729 | 0.358 | -0.325 | 0.00195 | -0.697 | -0.125 | -0.463 | 0.687 |
| GCATATAGGTAATACAAGGTGAAAGGCCGATTGT | 3.82 | 3.44 | 0.554 | 0.825 | 0.878 | 0.592 | 0.222 | 1.66 | 0.91 | 0.547 |
| GCTGCTAGGTCAACTGATGGTCAGTTAAAGCTCG | 4.66 | 4.13 | -0.118 | -0.331 | 1.79 | 1.64 | -0.519 | 2.6 | -0.0466 | 4.15 |
| AGAATGAGGTTATTATGATCAGGGAATTGCGGTC | 3.67 | 2.89 | 1.32 | 0.834 | 0.53 | 1.11 | 0.371 | 1.34 | 0.69 | 1.24 |
| GGAACGAGGCCATTCGAGTTGATAGCATGGCGAT | 2.23 | 1.22 | -0.239 | -0.906 | -0.779 | 1.73 | 0.561 | -0.0585 | -1.34 | 0.94 |
| TCTGCAAGGTCAACGATGGTCAGCTAATCTGCTA | 3.02 | 3.91 | -0.02 | -0.552 | 2.84 | 4.57 | 0.31 | 4.65 | 0.319 | 5.27 |
| CGAACTAGGTCAGAACAGGACAATGAAGGATGAT | 6.72 | 7.28 | 2.05 | 0.683 | 0.602 | 1.23 | 0.343 | 0.703 | 0.399 | 2.98 |
| CGAACGAGGGGATGAGTTGATAGCAAATGCCGAT | 0.602 | 0.068 | 0.241 | 0.151 | 0.0087 | -0.392 | 0.00406 | -0.399 | 0.243 | -0.301 |
| GCTGACAGGTGAAACGCAGGTAACTCAGGGTGGC | 1.22 | 0.804 | -0.781 | -1.24 | -0.522 | -0.223 | -0.797 | 0.499 | -1.1 | 0.773 |
| CGTCCAAGGTCAAAGATCAGTGAAGAGATGACGG | 3.3 | 3.88 | 0.698 | -0.108 | 2.98 | 4.59 | 1.01 | 5.63 | 1.03 | 5.16 |
| GCATATTGGTAATACAAGGTGAAAGTCCGATTGT | 0.078 | 0.938 | 1.13 | 0.842 | 0.326 | 0.0953 | 0.0473 | 0.645 | -0.0157 | 0.266 |
| ACTCGGAGGCCAAAGGTCAGAGCTACGCCAGTGA | 1 | 4.07 | 0.0532 | -0.392 | 6.38 | 4.9 | -0.00137 | 6.59 | 1.38 | 4.53 |
| TAGCCTAGGTCATGGGCCAGTATGCCACGCGAAC | 1.9 | 3.62 | -0.369 | 0.218 | 1.49 | 1.42 | -0.923 | 2.53 | -0.739 | 3.93 |
| CCGACTGCGGCAAAGGTTACCATACTCAGTACGA | 0.233 | 0.732 | 0.0182 | 0.245 | 0.843 | 1.61 | -0.16 | 2.57 | 0.118 | 1.82 |
